From ChEMBL document CHEMBL4513146, “CO-ADD screening of Karazin Kharkiv National University (Ukraine) compounds”
Potency and affinity values are given separately.

These molecules were tested on Candida albicans. Settings: Concentration 32 ug.mL-1; ASSAY_TEST Inhibition of Fungal Growth; detection method Absorption (OD530).

SMILES	Inhibition
CCCCn1c(=O)c2sccc2n2c(CCC(=O)NC(C)C34CC5CC(CC(C5)C3)C4)nnc12 (stereo not given)	-2.51%
O=C(Cn1nc2c(Oc3ccccc3)nccn2c1=O)Nc1ccc(F)cc1Cl	0.77%
COC(=O)c1ccc(NC(=O)Cn2nc3c(Oc4cccc(OC)c4)nccn3c2=O)cc1	12.96%
N#CCn1nc2n(Cc3ccc(F)cc3)c(=O)c3ccccc3n2c1=O	3.09%
O=c1c2nnc(-c3cccc([N+](=O)[O-])c3)n2ccn1-c1ccc(F)cc1	5.6%
COc1cccc(-n2ccn3c(SCC(=O)c4cc(C)ccc4C)nnc3c2=O)c1	5.19%
CCCN(C)c1nccn2c(=O)n(CC(=O)Nc3ccc(F)cc3)nc12	1.98%
COc1cccc(Oc2nccn3c(=O)n(CC(=O)Nc4cc(F)ccc4F)nc23)c1	5.06%
O=C(Cn1nc2ccc(C(=O)NCc3ccccc3)cn2c1=O)Nc1ccc(Br)cc1	2.27%
N#Cc1cccc(NC(=O)Cn2nc3c(Oc4ccccc4)nccn3c2=O)c1	1.17%
COc1cc(NC(=O)Cn2nc3c(N4CCCC4)nccn3c2=O)cc(OC)c1	-1.46%
CC(C)c1nnc2c(SCC(=O)Nc3ccc(C#N)cc3)nc3ccccc3n12	0.55%
CCOc1ccc(-n2ccn3c(SC(CC)C(=O)Nc4ccc(C(C)C)cc4)nnc3c2=O)cc1 (stereo not given)	6.16%
CC(C)CCn1c(=O)c2ccc(C(=O)NC3CCCC3)cc2n2c(=O)n(CC#N)nc12	2.41%
COc1cccc(CN(c2cc(F)cc(F)c2)S(=O)(=O)c2ccc3nnc(C)n3c2)c1	1.34%
